The whole screen tested about 16,000 compounds, of which about 2,600 (16%) were called active. Another 20% or so got no clear call; they are omitted. The call rests on the fitted dose curve; in most records, active means well fitted curve in the direction sought with a large enough effect; inconclusive means small, poorly fitted or top-dose-only effect, or effect the other way; inactive means no such curve, though single readings can be large or run the other way. These entries were drawn from the full list.
Molecular target: Cytochrome P450 2D6 (Homo sapiens) (UniProt P10635)
Sequence (P10635 whole entry, looked up): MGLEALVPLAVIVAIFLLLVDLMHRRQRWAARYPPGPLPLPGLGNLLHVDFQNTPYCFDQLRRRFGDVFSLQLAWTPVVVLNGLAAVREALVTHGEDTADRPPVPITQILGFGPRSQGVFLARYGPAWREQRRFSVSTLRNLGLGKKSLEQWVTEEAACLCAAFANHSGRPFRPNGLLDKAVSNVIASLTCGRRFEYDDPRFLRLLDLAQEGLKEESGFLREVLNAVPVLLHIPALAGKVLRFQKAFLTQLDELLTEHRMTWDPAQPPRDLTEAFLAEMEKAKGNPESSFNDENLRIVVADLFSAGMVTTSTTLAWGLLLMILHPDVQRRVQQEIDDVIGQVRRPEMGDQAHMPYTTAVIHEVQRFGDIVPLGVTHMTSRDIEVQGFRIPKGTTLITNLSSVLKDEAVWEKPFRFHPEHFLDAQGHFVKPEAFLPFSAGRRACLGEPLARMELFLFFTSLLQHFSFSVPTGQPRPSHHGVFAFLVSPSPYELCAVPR
Test: Cytochrome panel assay with activity outcomes
Settings: recombinant CYP, pro-luciferin dealkylation, luminescence, p450-cyp2d6; series mostly up to 57.1 µM; activity, negative = inhibition: at the top concentration
On the % scale 0 is the no-effect control and ±100 the full control effect.

activity, negative = inhibition, inactive:
CC(C)CO/N=C1/C[C@@H](O)[C@@H](O)[C@@H]2[C@@H]3C(=O)N(C[C@@H]4CCCO4)C(=O)[C@H]3CC[C@H]12 -1.45% [at 11.4 µM]
O=C(NCc1ccccc1)c1ccc(Cl)cc1[N+](=O)[O-] -27.1%
Cc1ccc(CNC(=O)C2CCCN2C(=O)NCc2ccccc2)cc1 (stereo not given) -6.14%
CCOC(=O)c1c(C)nc2c(c1-c1ccccc1)C(=O)CCC2 -6.08%
CC(=O)OC1COC(N2CCc3cc([N+](=O)[O-])ccc32)C(OC(C)=O)C1OC(C)=O (stereo not given) 27%
CN(C)S(=O)(=O)Oc1ccc(Cl)cc1C(=O)Nc1cccc(C(F)(F)F)c1 16.8%
COc1ccc(-n2c(=O)c(-c3cccc(Cl)c3)nc3cncnc32)cc1 -12.5%
CCNc1ncc2nc(-c3cn(C)c4ccccc34)c(=O)n(Cc3ccc(F)cc3)c2n1 -8.85%
O=C(Nc1ccccc1N1CCN(C(=O)c2ccccc2)CC1)c1cc(Br)ccc1Cl -14.4%
[O-][n+]1c(CN2CCCCC2)nc2cccc3c2c1-c1ccccc1-3 -13.1% [at 11.4 µM]
COc1ccc(N2C(=O)CSC2c2cccc(F)c2)c(OC)c1 (stereo not given) 17.9%
COc1ccc(OC)c2[nH]c(=O)c(CCNC(=O)COc3ccccc3)cc12 -8.87%
O=C(N/N=C/C=C/c1ccccc1)c1cc2c(ccc3ccccc32)o1 15.2%
COCCn1c(Cc2ccccc2)nnc1SCc1nc2ccccc2c(=O)[nH]1 7.43%
CN1CCC2(CC1)CCN(C(=O)c1ccncc1)CC2 -9.34%
CC1CN(C(=O)c2cc3c(s2)CCC3)CC(C)O1 (stereo not given) -0.128%
Cc1ccc(NC(=O)N/C=C/c2ccc(Cl)cc2)cc1 8.55%
O=c1[nH]c(=O)c2nc3ccccc3nc2[nH]1 9.16%
COC(=O)c1cc(-c2ccccc2)sc1NC(=O)CN1C(=O)c2ccccc2C1=O -10.5%
CCOc1ccccc1-n1nnnc1SCC(=O)Nc1cc(C)on1 -4.39%
O=C(Nc1nnc(C2CC2)s1)c1ccc(S(=O)(=O)c2ccccc2)cc1 -9.23%
CCOC(=O)c1sc(NS(=O)(=O)c2ccccc2)nc1C 0.864%
CN1CCN(c2ccc([N+](=O)[O-])cc2C(=O)N2CCOCC2)CC1 14.8%
N#Cc1ccccc1-c1cncnc1NCc1cccnc1 -4.85%
O=C(OC1CCN(c2ncc(C(F)(F)F)cc2Cl)CC1)c1ccccc1 -21.2%
Cc1ccc(NC(=O)CCC(=O)NNS(=O)(=O)c2ccccc2)c(C)c1 -2.14%
COc1ccc(-n2c(=O)c(-c3cn(C)c4ccccc34)nc3cncnc32)cc1 -5.82%
O=C1C2CCC(C(O)C2)N1Cc1ccccc1 (stereo not given) -23.9%
COc1ccc(OC)c(C(=O)CN2C(=O)NC(C)(c3ccccc3)C2=O)c1 (stereo not given) 3.09%
Cc1ccc(C(=O)NNC(=O)CSc2nnc3c(n2)[nH]c2ccc(F)cc23)cc1 -8.95%
CC(=O)NCCNc1cc(-c2ccccc2C)ncn1 -9.8%
COc1ccc(O[C@H]2C=C[C@@H](c3ccccc3)O[C@H]2CO/N=C2/c3cc(OC)ccc3O[C@@H](c3cccc(OC)c3)[C@H]2O)cc1 -21.5% [at 11.4 µM]
CC1=C(C(=O)Nc2ccccc2)C(c2ccco2)NC(=S)N1 (stereo not given) -19.7%
COC(=O)c1[nH]c2ccc(Br)cc2c1NC(=O)CN1CCCc2ccccc21 -30%
CCOc1cc(/C=C2/SC(=O)N(CC(=O)N3CCc4ccccc4C3)C2=O)ccc1OCC(=O)O 1.37%
Cc1ccc(NC(=O)CCC(=O)NNC(=O)c2cccs2)c(C)c1 -9.16%
Cc1ccc(C2C(C(=O)c3ccco3)=C(O)C(=O)N2c2nnc(C)s2)cc1 (stereo not given) -4.53%
CC(C)=CCC/C(C)=C/CO/N=C1/C[C@@H](O)[C@@H](O)[C@@H]2[C@H]3C(=O)N(c4ccc(F)cc4F)C(=O)[C@@H]3CC[C@@H]12 8.95% [at 11.4 µM]
Cn1c(=O)c(-c2cccc(Cl)c2)nc2cncnc21 -7.08%
CCCCCCCCCCCCCCC/C=C\[C@H](O)[C@@H](NC(=O)CCCCCCCCCCCCC)OC (tested in a mixture with another compound) 2.02%
CC(C)CC(=O)O/N=C1\C(=O)N(c2ccccc2)c2ccccc21 0.275%
O=C(O)Cc1c(O)ccc2ccccc12 2.9% [at 11.4 µM]
O=C(Nc1cccc([N+](=O)[O-])c1)c1ccc(CSc2ccccc2)cc1 -4.86%
COCCn1c(=O)c(-c2cccc(C#N)c2)nc2cnc(Oc3ccccc3)nc21 -3.81%
C/C(=N\NC(=O)c1cccc(C)c1)c1cccc(NC(=O)c2ccco2)c1 -0.781%
Nc1c2c(nc3ccccc13)CCC[C@H]2O -6.84%
CCN1CCN(c2nc(-c3ccccn3)nc3ccccc23)CC1 -25.3%

AC50, active:
CCOC(=O)c1c(C(C)(C)C)oc2ccc(O)cc12 14.1 µM
COC(=O)C1CCN(CC(=O)Nc2sc3c(c2C#N)CCC3)CC1 1.12 µM
Cc1cc2nc(CCN(C(=S)NCC(C)C)C3CCCC3)[nH]c2cc1C 1.12 µM
CCCSc1nc(NCc2ccco2)c2c3c(sc2n1)COC(C)(C)C3 14.1 µM
COC(=O)c1[nH]c2ccc(Br)cc2c1NC(=O)CN1CCN(C2CCCCC2)CC1 1 µM
CC1=CC(=O)c2ccccc2C1=O 7.94 µM
Cc1cc(C(=O)Nc2ccc(N3CCOCC3)cc2)c2ccccc2n1 14.1 µM
OC(CCN1CCCCC1)(c1ccccc1)c1ccccc1 5.01 µM
CCOc1ccc2nc(C)cc(Nc3ccc4c(c3)OCCO4)c2c1 1.58 µM
CCCCCCCCCCn1c2c(c(=N)c3c1CCC3)CCC2 3.55 µM
COCCCNCCCCOc1c(Cl)cc(C)cc1Br 0.708 µM
c1ccc(-c2nc3ccccn3c2NCc2ccc3c(c2)OCO3)cc1 3.98 µM
CN(C)c1nc(-c2cccnc2)nc2ccccc12 15.8 µM
CCC(Sc1nc2cc3c(cc2c(=O)n1Cc1ccco1)OCO3)C(=O)Nc1cccc(OC)c1 (stereo not given) 3.16 µM
CCOC(=O)C1CCCN(C/C=C/c2ccccc2[N+](=O)[O-])C1 (stereo not given) 0.0708 µM
FC(F)(F)c1nc2ccccc2nc1N/N=C/c1ccc(Cl)cc1 0.631 µM

AC50, inactive:
COc1ccc(-c2nc3c([nH]2)c(=O)n(C)c(=O)n3C)c(OC)c1
C/C=C\C(=O)N(CC)c1ccccc1C

Reference: PubChem BioAssay AID1851 (National Center for Advancing Translational Sciences (NCATS), 2009)
